The target of assay [1] is T1, Ephrin type-A receptor 3 (Homo sapiens) (UniProt P29320).
T1 sequence (whole entry): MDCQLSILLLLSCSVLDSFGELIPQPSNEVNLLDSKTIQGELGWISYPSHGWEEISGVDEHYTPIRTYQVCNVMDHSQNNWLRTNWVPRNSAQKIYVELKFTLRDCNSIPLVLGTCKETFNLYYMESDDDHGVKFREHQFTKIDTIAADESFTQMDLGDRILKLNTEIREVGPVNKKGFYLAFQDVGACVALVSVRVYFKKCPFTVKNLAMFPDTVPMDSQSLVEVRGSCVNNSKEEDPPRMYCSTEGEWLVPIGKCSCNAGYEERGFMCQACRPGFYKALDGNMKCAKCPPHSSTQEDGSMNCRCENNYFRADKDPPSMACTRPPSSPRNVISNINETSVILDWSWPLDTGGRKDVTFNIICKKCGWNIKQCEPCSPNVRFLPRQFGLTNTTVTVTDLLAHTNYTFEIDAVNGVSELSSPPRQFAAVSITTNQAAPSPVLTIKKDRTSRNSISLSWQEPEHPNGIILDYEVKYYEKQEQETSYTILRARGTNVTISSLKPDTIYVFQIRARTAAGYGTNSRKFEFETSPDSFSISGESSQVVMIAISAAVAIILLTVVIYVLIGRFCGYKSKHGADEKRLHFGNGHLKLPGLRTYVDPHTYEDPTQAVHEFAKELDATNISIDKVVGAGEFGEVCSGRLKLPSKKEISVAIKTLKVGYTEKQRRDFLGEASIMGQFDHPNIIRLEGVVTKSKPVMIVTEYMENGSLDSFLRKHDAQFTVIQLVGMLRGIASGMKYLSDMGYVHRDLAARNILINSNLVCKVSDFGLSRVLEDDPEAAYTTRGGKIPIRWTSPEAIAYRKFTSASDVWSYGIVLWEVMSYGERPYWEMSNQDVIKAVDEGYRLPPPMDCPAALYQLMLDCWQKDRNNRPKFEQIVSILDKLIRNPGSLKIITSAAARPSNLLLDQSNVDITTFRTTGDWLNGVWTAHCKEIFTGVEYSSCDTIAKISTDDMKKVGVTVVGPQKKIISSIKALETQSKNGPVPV
To be noted: at 10 µM.

Assay [2] addresses Ephrin type-A receptor 4 (Homo sapiens) (UniProt P54764). As to conditions: at 1 µM; call rule not given here.
Assay [3] shares this target. To be noted: at 10 µM.
Assay [4] concerns the target Ephrin type-A receptor 5 (Homo sapiens) (UniProt P54756). As to conditions: at 1 µM.
Assay [5] shares this target. As to conditions: at 10 µM.
The target of assay [6] is Ephrin type-A receptor 7 (Homo sapiens) (UniProt Q15375). To be noted: at 1 µM.
Sequence of Ephrin type-A receptor 7 (Homo sapiens) (Q15375 28-998 limits assumed): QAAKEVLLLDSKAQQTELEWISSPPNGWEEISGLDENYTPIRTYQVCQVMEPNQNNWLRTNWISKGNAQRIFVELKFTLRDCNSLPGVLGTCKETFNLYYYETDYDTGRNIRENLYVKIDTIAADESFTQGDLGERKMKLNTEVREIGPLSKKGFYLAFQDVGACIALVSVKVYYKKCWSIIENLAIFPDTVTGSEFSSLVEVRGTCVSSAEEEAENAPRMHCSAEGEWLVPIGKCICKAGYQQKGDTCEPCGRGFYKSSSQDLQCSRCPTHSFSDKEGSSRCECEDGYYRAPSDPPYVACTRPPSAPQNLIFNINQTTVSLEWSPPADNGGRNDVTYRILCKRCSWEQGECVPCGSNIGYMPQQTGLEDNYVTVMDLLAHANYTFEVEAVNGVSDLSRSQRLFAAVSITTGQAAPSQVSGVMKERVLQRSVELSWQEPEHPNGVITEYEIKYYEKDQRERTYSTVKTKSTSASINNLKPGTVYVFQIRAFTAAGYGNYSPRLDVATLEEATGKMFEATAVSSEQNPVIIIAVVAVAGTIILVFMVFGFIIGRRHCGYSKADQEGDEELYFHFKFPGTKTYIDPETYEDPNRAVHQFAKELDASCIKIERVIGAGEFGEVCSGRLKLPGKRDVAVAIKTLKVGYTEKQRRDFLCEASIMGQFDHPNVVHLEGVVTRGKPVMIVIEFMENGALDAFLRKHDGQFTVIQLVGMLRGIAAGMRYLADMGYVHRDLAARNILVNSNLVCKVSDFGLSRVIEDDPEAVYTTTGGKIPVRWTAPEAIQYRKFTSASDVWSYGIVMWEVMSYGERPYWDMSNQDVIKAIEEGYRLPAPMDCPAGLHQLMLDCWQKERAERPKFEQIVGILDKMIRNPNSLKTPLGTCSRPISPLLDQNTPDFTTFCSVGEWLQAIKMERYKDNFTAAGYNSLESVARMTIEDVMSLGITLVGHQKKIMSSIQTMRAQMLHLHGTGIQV
Assay [7] shares this target. As to conditions: at 10 µM.
The target of assay [8] is T2, Ephrin type-A receptor 8 (Homo sapiens) (UniProt P29322).
T2 sequence (whole entry): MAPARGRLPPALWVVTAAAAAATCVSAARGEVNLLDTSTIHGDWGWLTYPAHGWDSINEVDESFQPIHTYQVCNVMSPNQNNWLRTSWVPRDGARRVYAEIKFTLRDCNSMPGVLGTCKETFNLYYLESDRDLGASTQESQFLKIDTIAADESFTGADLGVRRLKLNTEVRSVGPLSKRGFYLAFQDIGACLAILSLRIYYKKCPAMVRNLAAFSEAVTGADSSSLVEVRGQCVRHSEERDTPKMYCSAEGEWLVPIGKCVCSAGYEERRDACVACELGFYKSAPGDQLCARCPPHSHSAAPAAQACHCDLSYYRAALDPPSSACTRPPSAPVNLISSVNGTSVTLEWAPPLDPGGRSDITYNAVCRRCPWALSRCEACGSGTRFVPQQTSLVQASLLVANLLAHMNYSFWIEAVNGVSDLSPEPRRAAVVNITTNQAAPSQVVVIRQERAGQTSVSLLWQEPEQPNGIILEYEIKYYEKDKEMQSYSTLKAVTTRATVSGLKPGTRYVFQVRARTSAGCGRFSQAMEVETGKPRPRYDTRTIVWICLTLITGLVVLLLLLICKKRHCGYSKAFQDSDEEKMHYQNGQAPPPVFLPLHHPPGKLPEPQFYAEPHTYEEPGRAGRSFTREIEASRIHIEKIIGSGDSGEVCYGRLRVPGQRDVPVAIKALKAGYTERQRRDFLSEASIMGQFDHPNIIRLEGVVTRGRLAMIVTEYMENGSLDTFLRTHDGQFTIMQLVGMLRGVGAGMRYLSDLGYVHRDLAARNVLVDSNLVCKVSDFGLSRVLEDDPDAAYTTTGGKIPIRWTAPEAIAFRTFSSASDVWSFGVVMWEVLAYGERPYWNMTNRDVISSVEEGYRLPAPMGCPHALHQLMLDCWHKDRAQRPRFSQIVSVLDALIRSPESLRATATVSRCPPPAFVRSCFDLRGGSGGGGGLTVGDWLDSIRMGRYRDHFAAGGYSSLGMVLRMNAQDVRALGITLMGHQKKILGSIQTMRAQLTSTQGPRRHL
As to conditions: at 1 µM.

Assay [9] concerns the target T2, Ephrin type-A receptor 8 (Homo sapiens). As to conditions: at 10 µM.
Assay [10] has as its target T3, Ephrin type-B receptor 2 (Homo sapiens) (UniProt P29323).
T3 sequence (whole entry): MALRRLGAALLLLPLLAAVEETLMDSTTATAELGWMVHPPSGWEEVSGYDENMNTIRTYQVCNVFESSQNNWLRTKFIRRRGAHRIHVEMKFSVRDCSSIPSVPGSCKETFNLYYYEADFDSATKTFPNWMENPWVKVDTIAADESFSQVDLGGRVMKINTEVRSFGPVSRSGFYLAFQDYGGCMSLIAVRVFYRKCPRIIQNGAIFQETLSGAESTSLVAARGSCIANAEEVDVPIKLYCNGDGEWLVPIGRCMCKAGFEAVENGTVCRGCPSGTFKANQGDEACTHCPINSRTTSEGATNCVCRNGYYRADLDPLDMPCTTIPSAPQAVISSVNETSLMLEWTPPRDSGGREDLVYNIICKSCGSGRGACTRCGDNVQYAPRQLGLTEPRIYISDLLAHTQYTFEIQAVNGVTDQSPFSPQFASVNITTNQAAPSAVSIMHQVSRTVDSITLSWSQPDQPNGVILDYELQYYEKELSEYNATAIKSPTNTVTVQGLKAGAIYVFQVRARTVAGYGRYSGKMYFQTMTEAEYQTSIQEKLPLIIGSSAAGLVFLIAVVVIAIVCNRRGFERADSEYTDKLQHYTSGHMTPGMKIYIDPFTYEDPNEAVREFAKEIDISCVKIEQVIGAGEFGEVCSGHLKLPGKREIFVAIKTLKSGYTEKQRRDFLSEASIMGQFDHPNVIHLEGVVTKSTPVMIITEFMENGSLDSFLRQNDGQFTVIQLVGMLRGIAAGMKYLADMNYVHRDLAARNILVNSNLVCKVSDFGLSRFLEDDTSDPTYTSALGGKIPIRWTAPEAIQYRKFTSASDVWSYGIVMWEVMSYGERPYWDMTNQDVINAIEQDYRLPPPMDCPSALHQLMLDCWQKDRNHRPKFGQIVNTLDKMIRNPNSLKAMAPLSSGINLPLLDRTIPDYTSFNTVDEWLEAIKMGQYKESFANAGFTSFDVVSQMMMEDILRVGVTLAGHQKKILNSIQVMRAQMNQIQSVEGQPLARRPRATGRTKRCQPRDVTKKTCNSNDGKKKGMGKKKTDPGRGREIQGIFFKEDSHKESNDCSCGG
As to conditions: at 1 µM.

The target in assay [11] is T3, Ephrin type-B receptor 2 (Homo sapiens). As to conditions: at 10 µM.
Assay [12] deals with T4, Ephrin type-B receptor 3 (Homo sapiens) (UniProt P54753).
T4 sequence (whole entry): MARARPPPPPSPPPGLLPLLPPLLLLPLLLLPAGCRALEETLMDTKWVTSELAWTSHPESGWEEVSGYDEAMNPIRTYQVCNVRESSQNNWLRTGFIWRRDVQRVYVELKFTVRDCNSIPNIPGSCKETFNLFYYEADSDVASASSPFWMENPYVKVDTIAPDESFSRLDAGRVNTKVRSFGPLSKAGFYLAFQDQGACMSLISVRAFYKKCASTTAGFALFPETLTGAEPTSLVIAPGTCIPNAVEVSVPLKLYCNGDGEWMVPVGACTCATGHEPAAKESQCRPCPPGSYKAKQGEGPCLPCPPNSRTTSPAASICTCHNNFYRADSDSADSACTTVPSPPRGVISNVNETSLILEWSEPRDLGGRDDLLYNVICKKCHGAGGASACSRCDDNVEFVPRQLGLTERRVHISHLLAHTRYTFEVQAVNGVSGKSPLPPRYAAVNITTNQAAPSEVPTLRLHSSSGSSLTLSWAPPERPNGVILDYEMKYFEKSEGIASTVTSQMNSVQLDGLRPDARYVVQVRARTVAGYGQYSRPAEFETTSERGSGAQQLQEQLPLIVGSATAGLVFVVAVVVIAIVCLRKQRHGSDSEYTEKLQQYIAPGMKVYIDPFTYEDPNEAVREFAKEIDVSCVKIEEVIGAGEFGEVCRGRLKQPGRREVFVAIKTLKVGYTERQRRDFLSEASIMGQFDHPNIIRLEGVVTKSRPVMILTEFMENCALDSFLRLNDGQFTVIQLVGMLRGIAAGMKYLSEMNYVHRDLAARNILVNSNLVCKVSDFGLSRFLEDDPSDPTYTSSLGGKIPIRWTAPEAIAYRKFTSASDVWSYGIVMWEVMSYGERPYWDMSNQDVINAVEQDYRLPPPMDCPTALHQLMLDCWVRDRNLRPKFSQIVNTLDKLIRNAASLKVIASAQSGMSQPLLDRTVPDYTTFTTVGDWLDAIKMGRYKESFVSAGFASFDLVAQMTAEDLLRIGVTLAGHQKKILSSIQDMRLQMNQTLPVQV
To be noted: at 1 µM.

The target of assay [13] is T4, Ephrin type-B receptor 3 (Homo sapiens). To be noted: at 10 µM.
For assay [14], the target named is T5, Ephrin type-B receptor 4 (Homo sapiens) (UniProt P54760).
T5 sequence (whole entry): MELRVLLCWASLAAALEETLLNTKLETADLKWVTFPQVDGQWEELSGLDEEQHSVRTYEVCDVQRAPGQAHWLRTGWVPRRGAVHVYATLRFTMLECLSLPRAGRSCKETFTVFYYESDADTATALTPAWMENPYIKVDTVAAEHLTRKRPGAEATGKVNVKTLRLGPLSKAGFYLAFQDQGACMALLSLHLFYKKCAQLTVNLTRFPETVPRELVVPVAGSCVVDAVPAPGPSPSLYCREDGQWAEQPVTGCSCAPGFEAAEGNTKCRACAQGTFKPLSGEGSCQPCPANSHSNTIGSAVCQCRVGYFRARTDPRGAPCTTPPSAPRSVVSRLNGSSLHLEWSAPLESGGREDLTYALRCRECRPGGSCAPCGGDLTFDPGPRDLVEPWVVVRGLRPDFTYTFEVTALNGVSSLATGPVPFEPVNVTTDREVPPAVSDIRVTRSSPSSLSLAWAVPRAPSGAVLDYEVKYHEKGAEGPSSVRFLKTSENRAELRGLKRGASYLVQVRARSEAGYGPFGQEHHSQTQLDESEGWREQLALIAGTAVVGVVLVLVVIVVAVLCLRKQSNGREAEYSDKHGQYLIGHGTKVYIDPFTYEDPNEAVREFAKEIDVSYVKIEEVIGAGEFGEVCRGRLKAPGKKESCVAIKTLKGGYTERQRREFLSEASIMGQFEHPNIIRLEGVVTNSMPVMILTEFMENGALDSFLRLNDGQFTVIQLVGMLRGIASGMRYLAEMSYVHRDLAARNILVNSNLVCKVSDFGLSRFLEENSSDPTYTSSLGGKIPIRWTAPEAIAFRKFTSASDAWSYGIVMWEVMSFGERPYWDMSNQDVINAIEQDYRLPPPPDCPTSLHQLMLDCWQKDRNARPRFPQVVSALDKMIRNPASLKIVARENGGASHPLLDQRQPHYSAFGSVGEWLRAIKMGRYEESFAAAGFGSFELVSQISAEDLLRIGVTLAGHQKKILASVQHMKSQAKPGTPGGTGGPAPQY
To be noted: at 1 µM.

The target of assay [15] is T5, Ephrin type-B receptor 4 (Homo sapiens). As to conditions: at 10 µM.
Assay [16] deals with Receptor tyrosine-protein kinase erbB-4 (Homo sapiens) (UniProt Q15303). As to conditions: at 1 µM.
Sequence of Receptor tyrosine-protein kinase erbB-4 (Homo sapiens) (Q15303 whole entry): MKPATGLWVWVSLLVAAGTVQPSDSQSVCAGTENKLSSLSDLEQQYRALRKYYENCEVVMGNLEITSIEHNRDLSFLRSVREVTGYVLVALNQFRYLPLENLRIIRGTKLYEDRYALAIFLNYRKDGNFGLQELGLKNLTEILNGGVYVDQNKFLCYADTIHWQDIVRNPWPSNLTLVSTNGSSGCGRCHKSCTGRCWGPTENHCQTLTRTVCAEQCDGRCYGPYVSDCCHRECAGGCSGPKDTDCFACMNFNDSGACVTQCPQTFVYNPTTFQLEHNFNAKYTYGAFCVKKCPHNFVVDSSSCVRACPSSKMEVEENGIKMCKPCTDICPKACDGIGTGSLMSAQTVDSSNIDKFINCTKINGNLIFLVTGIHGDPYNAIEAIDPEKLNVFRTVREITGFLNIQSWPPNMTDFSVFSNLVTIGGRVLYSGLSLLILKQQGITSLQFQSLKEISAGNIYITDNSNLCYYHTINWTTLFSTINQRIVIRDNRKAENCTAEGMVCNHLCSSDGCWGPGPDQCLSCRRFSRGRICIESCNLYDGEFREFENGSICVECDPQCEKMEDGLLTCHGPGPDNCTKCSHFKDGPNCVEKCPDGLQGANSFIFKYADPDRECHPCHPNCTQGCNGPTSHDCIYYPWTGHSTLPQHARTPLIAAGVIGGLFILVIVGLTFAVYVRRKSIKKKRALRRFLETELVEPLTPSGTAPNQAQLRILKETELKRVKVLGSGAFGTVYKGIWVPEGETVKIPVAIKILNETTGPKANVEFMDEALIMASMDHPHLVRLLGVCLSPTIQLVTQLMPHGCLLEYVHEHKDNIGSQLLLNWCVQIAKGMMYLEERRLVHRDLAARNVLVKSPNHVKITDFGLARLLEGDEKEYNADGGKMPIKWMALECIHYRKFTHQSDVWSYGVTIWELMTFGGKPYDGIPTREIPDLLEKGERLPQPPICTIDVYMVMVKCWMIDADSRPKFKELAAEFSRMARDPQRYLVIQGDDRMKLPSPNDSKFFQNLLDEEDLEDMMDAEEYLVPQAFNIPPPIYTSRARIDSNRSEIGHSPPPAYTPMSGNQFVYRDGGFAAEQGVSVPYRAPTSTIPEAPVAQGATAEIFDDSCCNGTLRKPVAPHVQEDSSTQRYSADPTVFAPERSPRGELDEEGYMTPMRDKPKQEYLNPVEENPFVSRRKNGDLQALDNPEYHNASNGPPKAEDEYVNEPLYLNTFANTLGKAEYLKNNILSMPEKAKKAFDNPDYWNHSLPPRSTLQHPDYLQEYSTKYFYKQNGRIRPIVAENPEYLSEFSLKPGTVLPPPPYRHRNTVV
The target of assay [17] is Focal adhesion kinase 1 (Homo sapiens) (UniProt Q05397). As to conditions: at 1 µM.

Each structure is given as a SMILES string.

Sequence of Ephrin type-A receptor 5 (Homo sapiens) (P54756 whole entry): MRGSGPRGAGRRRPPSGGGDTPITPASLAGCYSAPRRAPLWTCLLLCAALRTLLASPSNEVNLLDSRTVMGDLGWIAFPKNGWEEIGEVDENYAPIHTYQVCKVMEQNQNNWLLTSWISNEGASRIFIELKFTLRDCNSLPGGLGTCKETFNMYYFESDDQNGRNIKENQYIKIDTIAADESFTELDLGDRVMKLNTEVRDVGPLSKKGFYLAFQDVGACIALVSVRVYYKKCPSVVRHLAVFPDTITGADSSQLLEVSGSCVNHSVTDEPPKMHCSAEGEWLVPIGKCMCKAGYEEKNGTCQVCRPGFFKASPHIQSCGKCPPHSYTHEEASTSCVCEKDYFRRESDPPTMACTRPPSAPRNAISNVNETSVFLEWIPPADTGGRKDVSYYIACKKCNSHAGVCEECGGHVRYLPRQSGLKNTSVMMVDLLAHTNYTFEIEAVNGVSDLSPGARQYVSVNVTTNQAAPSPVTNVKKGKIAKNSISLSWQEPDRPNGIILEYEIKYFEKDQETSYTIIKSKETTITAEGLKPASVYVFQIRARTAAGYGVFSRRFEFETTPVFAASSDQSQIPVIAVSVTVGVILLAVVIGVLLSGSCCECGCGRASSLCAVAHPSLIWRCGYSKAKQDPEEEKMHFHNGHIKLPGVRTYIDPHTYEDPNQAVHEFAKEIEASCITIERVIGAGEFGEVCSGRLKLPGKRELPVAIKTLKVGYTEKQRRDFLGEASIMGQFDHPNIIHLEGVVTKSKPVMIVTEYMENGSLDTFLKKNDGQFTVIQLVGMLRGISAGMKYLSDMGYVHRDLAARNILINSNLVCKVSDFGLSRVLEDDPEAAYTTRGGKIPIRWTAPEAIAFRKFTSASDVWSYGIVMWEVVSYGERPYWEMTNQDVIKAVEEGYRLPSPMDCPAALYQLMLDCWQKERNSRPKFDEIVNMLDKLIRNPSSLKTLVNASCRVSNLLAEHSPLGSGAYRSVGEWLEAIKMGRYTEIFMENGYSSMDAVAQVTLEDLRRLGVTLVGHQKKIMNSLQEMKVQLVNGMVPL
Sequence of Ephrin type-A receptor 4 (Homo sapiens) (P54764 whole entry): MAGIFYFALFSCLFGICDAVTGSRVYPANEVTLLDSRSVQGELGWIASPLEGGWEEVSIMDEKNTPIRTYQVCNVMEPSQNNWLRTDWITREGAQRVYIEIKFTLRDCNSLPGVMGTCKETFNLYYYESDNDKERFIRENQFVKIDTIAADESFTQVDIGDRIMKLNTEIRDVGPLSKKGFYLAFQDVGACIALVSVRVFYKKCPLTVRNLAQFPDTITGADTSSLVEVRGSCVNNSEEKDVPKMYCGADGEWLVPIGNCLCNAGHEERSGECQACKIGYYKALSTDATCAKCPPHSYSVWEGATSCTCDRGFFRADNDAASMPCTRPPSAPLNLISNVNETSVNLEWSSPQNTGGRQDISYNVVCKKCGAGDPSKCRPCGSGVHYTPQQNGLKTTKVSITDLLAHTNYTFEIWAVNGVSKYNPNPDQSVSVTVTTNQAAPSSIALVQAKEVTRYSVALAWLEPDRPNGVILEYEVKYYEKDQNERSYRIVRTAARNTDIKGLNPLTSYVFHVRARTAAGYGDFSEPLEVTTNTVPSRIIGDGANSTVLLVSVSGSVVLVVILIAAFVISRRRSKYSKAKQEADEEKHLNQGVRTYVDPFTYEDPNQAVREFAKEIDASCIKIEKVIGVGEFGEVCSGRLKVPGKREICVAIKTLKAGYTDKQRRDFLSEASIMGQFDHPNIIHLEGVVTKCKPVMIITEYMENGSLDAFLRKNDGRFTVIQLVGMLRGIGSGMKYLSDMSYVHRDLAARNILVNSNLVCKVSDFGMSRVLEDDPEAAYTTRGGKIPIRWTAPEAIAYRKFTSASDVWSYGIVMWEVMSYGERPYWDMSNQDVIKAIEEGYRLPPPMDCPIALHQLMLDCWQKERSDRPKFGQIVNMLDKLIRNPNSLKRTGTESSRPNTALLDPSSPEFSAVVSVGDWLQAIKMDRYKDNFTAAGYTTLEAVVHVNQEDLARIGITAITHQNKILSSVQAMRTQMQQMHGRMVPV

By residual activity is commonly meant the signal under treatment as a percentage of the control signal. `CO[C@@H]1[C@H](N(C)C(=O)c2ccccc2)C[C@H]2O[C@]1(C)n1c3ccccc3c3c4c(c5c6ccccc6n2c5c31)C(=O)NC4`: the residual activity is 99% in assay [1]; 103% in assay [2]; 90% in assay [3]; 97% in assay [4]; 86% in assay [5]; 94% in assay [6]. Besides, the residual activity was 70% in [7]; 94% in [8]; 97% in [9]; 111% in assay [10]; 222% in assay [11]; 119% (inactive) in [12]. Further, the residual activity in assay [13] is 130%; in assay [14], 107%; in assay [15] it was 372%; in assay [16], 67%; in assay [17], 90%.

These data come from ChEMBL document CHEMBL2218924, “A broad activity screen in support of a chemogenomic map for kinase signalling research and drug discovery” (Biochem J, 2013).
